Experiments:
Assay in all cases: DAPPL (digital affinity profiling via proximity ligation, sequencing); 10 mM Tris-HCl pH 7.5, 50 mM NaCl, 1 mM DTT, 4% glycerol, room temperature, 30 min; GST-TFs on glutathione beads, 16-mer random dsDNA library, 0.1% formaldehyde crosslink after washing; high values mean tight binding
FLI1 = target: T1, FLI1 (Homo sapiens, UniProt Q01543 1-452); conditions: protein: recombinant; tags: N-terminal GST; dsDNA, one strand shown
T1 sequence: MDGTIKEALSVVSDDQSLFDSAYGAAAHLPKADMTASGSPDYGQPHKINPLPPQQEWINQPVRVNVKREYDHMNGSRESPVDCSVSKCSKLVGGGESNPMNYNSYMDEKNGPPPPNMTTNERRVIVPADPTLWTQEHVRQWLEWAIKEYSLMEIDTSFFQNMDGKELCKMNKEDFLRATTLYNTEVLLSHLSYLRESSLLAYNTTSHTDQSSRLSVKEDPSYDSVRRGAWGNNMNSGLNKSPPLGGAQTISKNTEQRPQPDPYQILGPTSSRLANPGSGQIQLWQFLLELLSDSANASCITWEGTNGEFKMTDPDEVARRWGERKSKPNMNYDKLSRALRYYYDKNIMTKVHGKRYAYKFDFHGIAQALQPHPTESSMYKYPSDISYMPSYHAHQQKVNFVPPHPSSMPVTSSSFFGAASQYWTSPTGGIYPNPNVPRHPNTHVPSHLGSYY
Outline: (§1)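 After expression in yeast as GST fusions, human transcription factors were bound to glutathione beads, DNA-barcoded and mixed with a tag-only sample. The pools were incubated with 200 nmole of a 16-mer random double-stranded DNA library in Tris/NaCl/DTT/glycerol buffer (30 min, room temperature), washed and crosslinked with 0.1% formaldehyde. Proximity ligation with BsaI/T4 ligase ran for 1 h at 37 °C, before PCR amplification and sequencing on an Illumina NextSeq500. Binding signal is a hexamer's read frequency for a factor divided by its frequency for the tag-only sample.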

ELK1 = target: T2, ELK1 (Homo sapiens, UniProt P19419 1-428); conditions: protein: recombinant; tags: N-terminal GST; dsDNA, one strand shown
T2 sequence: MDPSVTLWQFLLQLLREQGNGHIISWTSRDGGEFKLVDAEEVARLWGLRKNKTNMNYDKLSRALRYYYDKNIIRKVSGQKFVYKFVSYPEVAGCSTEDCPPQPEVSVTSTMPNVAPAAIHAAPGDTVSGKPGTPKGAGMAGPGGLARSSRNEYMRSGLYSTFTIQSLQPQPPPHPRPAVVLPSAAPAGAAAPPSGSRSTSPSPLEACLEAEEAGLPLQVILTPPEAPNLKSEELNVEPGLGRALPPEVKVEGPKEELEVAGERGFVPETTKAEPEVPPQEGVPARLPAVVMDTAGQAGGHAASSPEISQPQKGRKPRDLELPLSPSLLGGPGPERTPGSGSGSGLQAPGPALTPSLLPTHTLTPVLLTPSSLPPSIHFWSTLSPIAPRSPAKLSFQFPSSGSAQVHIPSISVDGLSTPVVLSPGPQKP
Outline: as §1

GABPA = target: T3, GABPA (Homo sapiens, UniProt Q06546 1-454); conditions: protein: recombinant; tags: N-terminal GST; dsDNA, one strand shown
T3 sequence: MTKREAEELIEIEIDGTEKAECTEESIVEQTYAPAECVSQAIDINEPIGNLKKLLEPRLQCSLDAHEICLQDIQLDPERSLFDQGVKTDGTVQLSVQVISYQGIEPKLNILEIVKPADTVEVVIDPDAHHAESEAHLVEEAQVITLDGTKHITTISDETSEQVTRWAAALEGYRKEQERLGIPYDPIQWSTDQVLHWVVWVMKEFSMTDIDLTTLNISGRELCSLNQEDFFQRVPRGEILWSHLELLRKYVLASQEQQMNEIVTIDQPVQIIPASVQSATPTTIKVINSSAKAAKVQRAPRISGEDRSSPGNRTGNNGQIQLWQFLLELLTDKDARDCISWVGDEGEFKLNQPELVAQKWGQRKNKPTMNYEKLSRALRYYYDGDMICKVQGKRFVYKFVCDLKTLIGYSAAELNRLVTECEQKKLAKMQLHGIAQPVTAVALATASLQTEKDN
Outline: as §1

ERG = target: T4, ERG (Homo sapiens, UniProt P11308 1-479); conditions: protein: recombinant; tags: N-terminal GST; dsDNA, one strand shown
T4 sequence: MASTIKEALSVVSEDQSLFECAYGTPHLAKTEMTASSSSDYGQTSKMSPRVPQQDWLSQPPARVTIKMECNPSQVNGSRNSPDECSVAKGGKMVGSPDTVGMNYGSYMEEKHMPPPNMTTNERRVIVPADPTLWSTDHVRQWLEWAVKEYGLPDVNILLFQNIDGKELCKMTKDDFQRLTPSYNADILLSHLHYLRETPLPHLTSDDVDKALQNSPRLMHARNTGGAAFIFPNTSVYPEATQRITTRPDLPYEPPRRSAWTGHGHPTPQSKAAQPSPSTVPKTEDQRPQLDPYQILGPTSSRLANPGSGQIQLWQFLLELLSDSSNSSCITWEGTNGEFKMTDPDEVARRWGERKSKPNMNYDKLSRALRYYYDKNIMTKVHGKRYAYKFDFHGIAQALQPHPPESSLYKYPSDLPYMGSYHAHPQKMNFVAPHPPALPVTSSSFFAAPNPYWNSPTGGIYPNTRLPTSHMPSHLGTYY
Outline: as §1

ELF1 = ELF1 (Homo sapiens, UniProt P32519 1-619); conditions: protein: recombinant; tags: N-terminal GST; dsDNA, one strand shown
Outline: as §1

EHF = target: T5, EHF (Homo sapiens, UniProt Q9NZC4 1-300); conditions: protein: recombinant; tags: N-terminal GST; dsDNA, one strand shown
T5 sequence: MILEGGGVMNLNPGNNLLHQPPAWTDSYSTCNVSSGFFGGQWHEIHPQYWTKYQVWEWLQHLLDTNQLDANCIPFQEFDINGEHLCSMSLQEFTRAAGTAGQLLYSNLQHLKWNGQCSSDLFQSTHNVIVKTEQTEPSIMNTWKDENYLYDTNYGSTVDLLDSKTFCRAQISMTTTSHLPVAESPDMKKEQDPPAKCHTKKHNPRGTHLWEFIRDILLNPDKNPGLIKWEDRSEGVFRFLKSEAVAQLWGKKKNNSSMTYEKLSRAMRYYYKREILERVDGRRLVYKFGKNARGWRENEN
Outline: as §1

SPI1 = SPI1 (Homo sapiens, UniProt P17947 1-270); conditions: protein: recombinant; tags: N-terminal GST; dsDNA, one strand shown
Outline: as §1

SPIB = SPIB (Homo sapiens, UniProt Q01892 1-262); conditions: protein: recombinant; tags: N-terminal GST; dsDNA, one strand shown
Outline: as §1

ELK3 = target: T6, ELK3 (Homo sapiens, UniProt P41970 1-407); conditions: protein: recombinant; tags: N-terminal GST; dsDNA, one strand shown
T6 sequence: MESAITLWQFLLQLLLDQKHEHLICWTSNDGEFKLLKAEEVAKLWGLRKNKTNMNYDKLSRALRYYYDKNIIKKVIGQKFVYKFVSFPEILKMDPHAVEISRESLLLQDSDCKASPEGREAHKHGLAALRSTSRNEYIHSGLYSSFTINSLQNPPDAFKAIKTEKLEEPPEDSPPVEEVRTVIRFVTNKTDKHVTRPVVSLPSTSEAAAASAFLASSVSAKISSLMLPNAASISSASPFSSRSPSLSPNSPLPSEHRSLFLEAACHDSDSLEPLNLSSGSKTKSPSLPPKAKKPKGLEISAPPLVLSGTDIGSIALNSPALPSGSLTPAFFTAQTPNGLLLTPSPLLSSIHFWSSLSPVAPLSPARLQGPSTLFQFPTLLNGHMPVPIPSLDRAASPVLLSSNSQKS
Outline: as §1

FEV = target: T7, FEV (Homo sapiens, UniProt Q99581 1-238); conditions: protein: recombinant; tags: N-terminal GST; dsDNA, one strand shown
T7 sequence: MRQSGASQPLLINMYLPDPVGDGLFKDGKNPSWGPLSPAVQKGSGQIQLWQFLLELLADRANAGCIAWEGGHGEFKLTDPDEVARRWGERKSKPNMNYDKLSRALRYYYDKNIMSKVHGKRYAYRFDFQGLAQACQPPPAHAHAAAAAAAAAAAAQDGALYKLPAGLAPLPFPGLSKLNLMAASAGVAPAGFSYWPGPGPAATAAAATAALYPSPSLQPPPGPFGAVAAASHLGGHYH
Outline: as §1

ETV5 = ETV5 (Homo sapiens, UniProt P41161 1-510); conditions: protein: recombinant; tags: N-terminal GST; dsDNA, one strand shown
Outline: as §1

HSF1 = HSF1 (Homo sapiens, UniProt Q00613 1-529); conditions: protein: recombinant; tags: N-terminal GST; chain copies: 3; dsDNA, one strand shown
Outline: as §1

SPIC = target: T8, SPIC (Homo sapiens, UniProt Q8N5J4 1-248); conditions: protein: recombinant; tags: N-terminal GST; dsDNA, one strand shown
T8 sequence: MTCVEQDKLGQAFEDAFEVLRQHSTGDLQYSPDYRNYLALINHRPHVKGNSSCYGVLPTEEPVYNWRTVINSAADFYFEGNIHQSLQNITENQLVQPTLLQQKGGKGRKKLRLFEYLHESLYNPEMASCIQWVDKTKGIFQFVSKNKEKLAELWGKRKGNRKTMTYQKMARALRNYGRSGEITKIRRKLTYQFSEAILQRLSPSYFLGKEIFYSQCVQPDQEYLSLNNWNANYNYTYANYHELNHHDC
Outline: as §1

ELF4 = ELF4 (Homo sapiens, UniProt Q99607 1-663); conditions: protein: recombinant; tags: N-terminal GST; dsDNA, one strand shown
Outline: as §1

ELK4 = target: T9, ELK4 (Homo sapiens, UniProt P28324-2 1-405); conditions: protein: recombinant; tags: N-terminal GST; dsDNA, one strand shown
T9 sequence: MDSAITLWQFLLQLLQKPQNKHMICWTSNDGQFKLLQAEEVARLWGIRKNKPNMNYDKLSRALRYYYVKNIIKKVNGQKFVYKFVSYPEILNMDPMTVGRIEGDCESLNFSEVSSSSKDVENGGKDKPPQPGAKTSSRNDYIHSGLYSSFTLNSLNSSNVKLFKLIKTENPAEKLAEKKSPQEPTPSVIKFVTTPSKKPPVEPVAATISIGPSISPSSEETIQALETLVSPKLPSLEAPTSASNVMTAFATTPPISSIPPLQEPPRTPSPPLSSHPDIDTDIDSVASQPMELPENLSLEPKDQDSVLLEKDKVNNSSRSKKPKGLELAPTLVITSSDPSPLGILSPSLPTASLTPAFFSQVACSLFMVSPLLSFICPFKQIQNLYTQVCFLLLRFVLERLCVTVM
Outline: as §1

ETV2 = target: T10, ETV2 (Homo sapiens, UniProt O00321 1-342); conditions: protein: recombinant; tags: N-terminal GST; dsDNA, one strand shown
T10 sequence: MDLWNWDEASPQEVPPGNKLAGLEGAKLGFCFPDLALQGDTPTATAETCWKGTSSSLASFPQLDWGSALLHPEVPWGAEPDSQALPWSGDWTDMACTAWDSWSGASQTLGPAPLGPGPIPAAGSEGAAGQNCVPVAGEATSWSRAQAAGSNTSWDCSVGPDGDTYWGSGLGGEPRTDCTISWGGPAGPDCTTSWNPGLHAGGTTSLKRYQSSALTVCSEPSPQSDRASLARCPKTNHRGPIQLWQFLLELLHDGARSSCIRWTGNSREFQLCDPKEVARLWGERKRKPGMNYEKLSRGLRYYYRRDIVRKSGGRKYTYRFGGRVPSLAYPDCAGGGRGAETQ
Outline: as §1

ELF3 = target: T11, ELF3 (Homo sapiens, UniProt P78545 1-371); conditions: protein: recombinant; tags: N-terminal GST; dsDNA, one strand shown
T11 sequence: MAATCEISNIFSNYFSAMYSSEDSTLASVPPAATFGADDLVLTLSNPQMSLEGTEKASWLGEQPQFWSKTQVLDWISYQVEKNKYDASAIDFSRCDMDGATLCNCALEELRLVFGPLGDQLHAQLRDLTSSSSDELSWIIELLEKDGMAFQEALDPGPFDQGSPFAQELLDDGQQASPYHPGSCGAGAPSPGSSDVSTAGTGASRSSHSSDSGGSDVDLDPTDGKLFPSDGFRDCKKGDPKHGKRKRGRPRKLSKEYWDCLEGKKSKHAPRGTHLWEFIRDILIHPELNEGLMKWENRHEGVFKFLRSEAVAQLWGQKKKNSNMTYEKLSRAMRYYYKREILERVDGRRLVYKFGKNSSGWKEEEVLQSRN
Outline: as §1

ETV1 = ETV1 (Homo sapiens, UniProt P50549 1-477); conditions: protein: recombinant; tags: N-terminal GST; dsDNA, one strand shown
Outline: as §1

ELF4, sequence (Q99607 whole entry): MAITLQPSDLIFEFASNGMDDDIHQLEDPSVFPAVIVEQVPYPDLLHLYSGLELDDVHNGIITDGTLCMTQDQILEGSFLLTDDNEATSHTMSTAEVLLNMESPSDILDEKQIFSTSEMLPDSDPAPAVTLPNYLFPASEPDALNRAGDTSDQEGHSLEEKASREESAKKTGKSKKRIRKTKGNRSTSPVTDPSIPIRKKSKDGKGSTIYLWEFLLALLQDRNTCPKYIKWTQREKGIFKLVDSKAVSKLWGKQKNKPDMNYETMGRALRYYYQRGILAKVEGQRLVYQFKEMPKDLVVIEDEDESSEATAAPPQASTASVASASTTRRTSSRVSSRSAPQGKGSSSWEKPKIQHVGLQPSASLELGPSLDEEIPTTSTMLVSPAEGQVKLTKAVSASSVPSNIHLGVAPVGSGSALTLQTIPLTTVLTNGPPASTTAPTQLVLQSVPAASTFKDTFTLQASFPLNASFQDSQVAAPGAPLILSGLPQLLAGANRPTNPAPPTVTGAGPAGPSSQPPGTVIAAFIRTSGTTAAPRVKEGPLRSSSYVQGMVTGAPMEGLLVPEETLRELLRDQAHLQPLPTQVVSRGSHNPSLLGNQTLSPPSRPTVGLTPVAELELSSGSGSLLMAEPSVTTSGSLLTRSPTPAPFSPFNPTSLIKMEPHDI
HSF1, sequence (Q00613 whole entry): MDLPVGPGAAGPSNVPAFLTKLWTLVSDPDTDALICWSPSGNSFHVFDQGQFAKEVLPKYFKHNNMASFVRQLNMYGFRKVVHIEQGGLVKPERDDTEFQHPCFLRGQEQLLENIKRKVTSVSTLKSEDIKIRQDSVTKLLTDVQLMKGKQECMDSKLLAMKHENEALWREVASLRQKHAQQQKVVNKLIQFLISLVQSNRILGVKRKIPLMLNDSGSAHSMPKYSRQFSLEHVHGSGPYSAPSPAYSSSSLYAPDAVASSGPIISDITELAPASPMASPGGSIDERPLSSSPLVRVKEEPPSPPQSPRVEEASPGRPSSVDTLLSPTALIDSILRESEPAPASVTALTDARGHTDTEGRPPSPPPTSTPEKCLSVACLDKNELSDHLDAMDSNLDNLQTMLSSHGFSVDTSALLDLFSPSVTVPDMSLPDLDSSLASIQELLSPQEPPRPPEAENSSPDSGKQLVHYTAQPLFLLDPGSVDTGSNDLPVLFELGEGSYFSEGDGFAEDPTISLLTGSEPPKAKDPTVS
SPIB, sequence (Q01892 whole entry): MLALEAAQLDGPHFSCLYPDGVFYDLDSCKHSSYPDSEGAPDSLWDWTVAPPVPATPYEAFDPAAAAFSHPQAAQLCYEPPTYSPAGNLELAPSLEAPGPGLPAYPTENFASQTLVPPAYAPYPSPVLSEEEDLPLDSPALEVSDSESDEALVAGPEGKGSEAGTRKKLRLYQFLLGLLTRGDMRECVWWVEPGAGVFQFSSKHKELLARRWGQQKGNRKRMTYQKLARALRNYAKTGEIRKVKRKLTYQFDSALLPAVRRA
ETV5, sequence (P41161 whole entry): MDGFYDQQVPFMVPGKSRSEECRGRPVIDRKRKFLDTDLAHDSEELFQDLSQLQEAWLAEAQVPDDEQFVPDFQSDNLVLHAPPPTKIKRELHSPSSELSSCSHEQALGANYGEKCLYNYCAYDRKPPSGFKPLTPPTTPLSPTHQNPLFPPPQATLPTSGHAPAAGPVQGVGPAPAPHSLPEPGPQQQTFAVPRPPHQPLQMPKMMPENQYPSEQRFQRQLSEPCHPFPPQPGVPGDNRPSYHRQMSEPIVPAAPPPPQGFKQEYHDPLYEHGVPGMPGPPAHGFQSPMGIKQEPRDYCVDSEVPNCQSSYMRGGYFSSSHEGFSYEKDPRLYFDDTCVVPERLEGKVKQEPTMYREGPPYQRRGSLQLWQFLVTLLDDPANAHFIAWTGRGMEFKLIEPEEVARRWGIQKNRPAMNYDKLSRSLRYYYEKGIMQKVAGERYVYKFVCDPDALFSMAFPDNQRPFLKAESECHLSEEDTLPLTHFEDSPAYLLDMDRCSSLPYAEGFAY
ETV1, sequence (P50549 whole entry): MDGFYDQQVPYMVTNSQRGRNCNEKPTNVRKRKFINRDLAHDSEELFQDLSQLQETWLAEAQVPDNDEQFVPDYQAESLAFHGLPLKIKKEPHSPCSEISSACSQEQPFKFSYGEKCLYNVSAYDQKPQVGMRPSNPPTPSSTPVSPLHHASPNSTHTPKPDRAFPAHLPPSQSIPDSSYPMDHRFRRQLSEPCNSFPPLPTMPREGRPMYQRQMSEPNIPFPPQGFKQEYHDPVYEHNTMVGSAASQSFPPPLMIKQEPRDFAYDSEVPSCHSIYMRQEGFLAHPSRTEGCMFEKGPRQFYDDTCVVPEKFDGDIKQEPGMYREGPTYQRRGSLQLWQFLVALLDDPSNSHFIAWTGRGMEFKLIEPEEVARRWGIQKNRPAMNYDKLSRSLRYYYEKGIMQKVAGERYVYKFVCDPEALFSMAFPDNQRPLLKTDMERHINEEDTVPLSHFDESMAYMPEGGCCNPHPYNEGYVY
ELF1, sequence (P32519 whole entry): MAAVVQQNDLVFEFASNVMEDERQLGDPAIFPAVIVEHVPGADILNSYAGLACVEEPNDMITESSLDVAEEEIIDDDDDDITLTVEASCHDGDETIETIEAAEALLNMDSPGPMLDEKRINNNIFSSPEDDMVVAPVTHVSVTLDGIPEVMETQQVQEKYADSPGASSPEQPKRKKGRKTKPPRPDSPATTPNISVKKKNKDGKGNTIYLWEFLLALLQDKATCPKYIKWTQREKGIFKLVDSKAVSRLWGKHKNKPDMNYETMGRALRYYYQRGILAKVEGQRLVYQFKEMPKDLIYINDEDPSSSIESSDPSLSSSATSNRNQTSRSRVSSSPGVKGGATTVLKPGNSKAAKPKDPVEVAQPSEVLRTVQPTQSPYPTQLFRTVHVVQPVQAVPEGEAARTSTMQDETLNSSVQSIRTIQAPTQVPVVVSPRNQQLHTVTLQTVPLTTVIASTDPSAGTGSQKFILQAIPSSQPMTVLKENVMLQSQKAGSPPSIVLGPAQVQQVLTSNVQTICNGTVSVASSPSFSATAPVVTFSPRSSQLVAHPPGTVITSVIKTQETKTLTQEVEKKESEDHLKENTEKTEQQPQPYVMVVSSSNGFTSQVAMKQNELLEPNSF

Sequence	binding signal (FLI1)	binding signal (ELK1)	binding signal (GABPA)	binding signal (ERG)	binding signal (ELF1)	binding signal (EHF)	binding signal (SPI1)	binding signal (SPIB)	binding signal (ELK3)	binding signal (FEV)	binding signal (ETV5)	binding signal (HSF1)	binding signal (SPIC)	binding signal (ELF4)	binding signal (ELK4)	binding signal (ETV2)	binding signal (ELF3)	binding signal (ETV1)
TGACCA	1.25 fold enrichment (6-mer frequency, TF over GST control)	1.32 fold enrichment (6-mer frequency, TF over GST control)	1.33 fold enrichment (6-mer frequency, TF over GST control)	1.15 fold enrichment (6-mer frequency, TF over GST control)	1.29 fold enrichment (6-mer frequency, TF over GST control)	1.33 fold enrichment (6-mer frequency, TF over GST control)	1.25 fold enrichment (6-mer frequency, TF over GST control)	1.21 fold enrichment (6-mer frequency, TF over GST control)	1.45 fold enrichment (6-mer frequency, TF over GST control)	1.22 fold enrichment (6-mer frequency, TF over GST control)	1.23 fold enrichment (6-mer frequency, TF over GST control)	1.05 fold enrichment (6-mer frequency, TF over GST control)	1.06 fold enrichment (6-mer frequency, TF over GST control)	1.29 fold enrichment (6-mer frequency, TF over GST control)	1.29 fold enrichment (6-mer frequency, TF over GST control)	1.17 fold enrichment (6-mer frequency, TF over GST control)	1.11 fold enrichment (6-mer frequency, TF over GST control)	1.21 fold enrichment (6-mer frequency, TF over GST control)
GGAAAT	2.51 fold enrichment (6-mer frequency, TF over GST control)	2.64 fold enrichment (6-mer frequency, TF over GST control)	2.39 fold enrichment (6-mer frequency, TF over GST control)	3.22 fold enrichment (6-mer frequency, TF over GST control)	2.39 fold enrichment (6-mer frequency, TF over GST control)	3.06 fold enrichment (6-mer frequency, TF over GST control)	2.6 fold enrichment (6-mer frequency, TF over GST control)	2.88 fold enrichment (6-mer frequency, TF over GST control)	2.69 fold enrichment (6-mer frequency, TF over GST control)	4 fold enrichment (6-mer frequency, TF over GST control)	3.05 fold enrichment (6-mer frequency, TF over GST control)	1.29 fold enrichment (6-mer frequency, TF over GST control)	2.47 fold enrichment (6-mer frequency, TF over GST control)	2.4 fold enrichment (6-mer frequency, TF over GST control)	2.13 fold enrichment (6-mer frequency, TF over GST control)	2.4 fold enrichment (6-mer frequency, TF over GST control)	2.74 fold enrichment (6-mer frequency, TF over GST control)	2.69 fold enrichment (6-mer frequency, TF over GST control)

— PMC7862700, “An all-to-all approach to the identification of sequence-specific readers for epigenetic DNA modifications on cytosine”
